Pf Dd2 inh: inhibitors of Plasmodium falciparum Dd2 growth. P. falciparum Dd2 growth, SYBR Green, 72 h. Potency, µM (doses to about 28.9 µM), most hits filed as inhibitors. 120,000 compounds, 4.3% hits. AID 1347417; active = well fitted inhibition curve with a large enough effect; also: nearly all actives have a fitted effect of over 65% in size
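Readout: SYBR Green fluorescence, 485 nm excitation, 535 nm emission, after ~16 h lysis at 37C. Before that, Dd2-infected red cells (2.5% hematocrit) grew 72 h with compound, 29 uM top final concentration.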
A number is an active result; 0 = inactive; [ ] = dose if it differs, or a comment. The entries come from a sample that favours hits as a whole.

SMILES | Pf Dd2 inh
O=C(Nc1ccc(-c2nnc3n2CCCC3)cc1)C1CCCCC1 | 0
COc1cc(OC)cc(C(=O)Nc2nc(-c3nnn(-c4ccc(C)cc4)c3C)ns2)c1 | 0
Cc1ccccc1NCc1nc2ccccc2n1CCOc1ccccc1 | 0[5.79 µM]
Cn1c(=O)c2c(nc(SCC(=O)Nc3ccc(OC(F)(F)F)cc3)n2Cc2cccc(C(F)(F)F)c2)n(C)c1=O | 11µM
COc1ccc(-n2cc(CN3CCCC(CO)C3)c(-c3cccc(F)c3)n2)cc1 (configuration not stated) | 13µM
Cc1cccc(N2CCN(c3nc4ccccc4c(=O)n3-c3ccc(Cl)cc3)CC2)c1C | 0
CN(C)c1ccc(CN2CCC3(Cc4ccccc4NC3=O)C2)cc1 (configuration not stated) | 10µM
O=C1NCCCCCCN(C(=O)C2CC2)[C@H]2C[C@H](C(=O)N3CCc4ccccc4C3)C[C@@H]12 | 0
COc1ccccc1N1CCN(C(=O)c2cc3c(-c4ccccc4F)nn(C)c3s2)CC1 | 11µM
CC(C)CN1CCN(C(=O)[C@@H]2CN(S(C)(=O)=O)C[C@H]2c2ccncc2)CC1 | 0
COC(=O)c1ccccc1NC(=O)c1cc2c(-c3ccc(OC)c(OC)c3)nn(C)c2s1 | 0
O=C(c1ccc(Cl)cc1)N1CC2(CCCN2Cc2ccc(C(F)(F)F)cc2)Cc2ccccc21 (configuration not stated) | 10µM
Cc1cccc(CNCc2ccccc2OCC(O)CN2CCSCC2)c1 (configuration not stated) | 1.6µM
Cn1nc(OC(C)(C)C(=O)NCCc2ccccc2)c2cc(CN3CCCC3)ccc21 | 0
Cc1ccccc1-c1nc2cc(NC(=O)Cc3ccc(Cl)cc3)ccc2o1 | 0
CCNC(=O)c1cccnc1OC1CCN(Cc2ccccn2)C1 (configuration not stated) | 0
CCCNC(=O)NC[C@@H]1C=C(C)[C@H](Cc2nc3nc(OC)ccc3[nH]2)C[C@H]1C(C)C | 10µM
COc1ccc(C(=O)N2CCC3(CC2)CC(Cc2nc(-c4ccccc4)no2)CCO3)cc1 (configuration not stated) | 0
COc1ccc(Cn2c(C(=O)O)c(CNC3CCCC3)c3ccc(OC)cc32)cc1 | 0
Cc1cc(NC(=O)N2CC=C(c3c[nH]c4ccccc34)CC2)ccc1Br | 0
CCN(c1ccccc1)c1nnc(NC(=O)Nc2cccc(Cl)c2C)s1 | 0
CCN(C)C(C)C(=O)N1CCC(Oc2ccccc2C)(C(=O)O)CC1 (configuration not stated) | 0
O=C1COCC2(CN1Cc1ccccc1)CN(c1cccnc1)C2 | 0
O=C(c1cccc(-c2ncc[nH]2)c1)N1CCn2nc(Cc3ccccc3)cc2C1 | 0
Clc1cccc(CNCCCSc2nnnn2-c2ccccc2)c1 | 0
SMILES | Pf Dd2 inh
COc1ccc(NC(=O)c2ccc3c(=O)n4nc(Nc5ccccc5C)sc4nc3c2)cc1 | 0
OCCOCCn1cnc(-c2ccccc2)c1-c1ccccc1Cn1cccn1 | 0
Cc1ccc(-c2nnc(SCCOc3ccccc3)o2)cc1 | 0
CCn1ncc(N2CCCC(CC(=O)NC3CCCC3)C2)cc1=O (configuration not stated) | 0
COc1ccc(CCNC(=O)C2CCN(S(=O)(=O)c3c(C)noc3/C=C/c3ccc(C)cc3)CC2)cc1OC | 0
Cc1ccc(C)c(N2CCN(C(=O)c3ccc4[nH]c(C)c(C)c4c3)CC2)c1 | 0
O=C1NCc2ccccc2CC12CCN(Cc1ccccc1)CC2 | 0
CN1CCC2(C1)CN(CC1CCOCC1)c1ccc(C(=O)NCCc3ccccc3)cc12 (configuration not stated) | 0
O=C1CCC2(CCN1CC1CC1)CCN(C(=O)c1cccc(F)c1)CC2 | 0
CCOC(=O)Cn1c(=O)n(-c2ccccc2OC)c2nc(-c3ccccc3C)nc(C(N)=O)c21 | 10µM
CN(C)CCNC(=O)c1nc(-c2ccc(N3CCN(C)CC3)cc2)cc2c1ccn2C | 11µM
CNC(=O)c1ccc(NC(=O)COc2ccc(-c3nn(C)c(=O)c4ccccc34)cc2)cc1 | 0
Cc1ccc2c(c1)N1C(=O)OC[C@@H]1CCN(Cc1cccnc1)C2 | 0
COC(=O)c1ccc(NC(=O)C(C)Sc2nc(=O)cc(N)n2CCc2ccccc2)cc1 (configuration not stated) | 11.2µM
Cn1cccc1C(=O)N1CCCC(c2nn[nH]n2)C1 (configuration not stated) | 0
COc1cccc(N2CCN(c3ncnc4onc(-c5ccc(Cl)cc5)c34)CC2)c1 | 0
O=C(CNC(=O)c1cnccn1)NC1CCCc2c1[nH]c1c(Cl)cccc21 (configuration not stated) | 0
COc1ccc(N2CC(C(=O)Nc3ccc(NC(C)=O)cc3)CC2=O)cc1 (configuration not stated) | 0
Cc1cccc(OC[C@H]2C[C@@H](NC(=O)c3ccc(C#N)cc3)[C@H](O)[C@@H]2O)n1 | 0
CCc1noc(-c2cn(C3CCN(C(=O)c4ccoc4)C3)nn2)n1 (configuration not stated) | 0
CC(C)c1nc2ccc(C(=O)NCCCN3CCN(c4cccc(Cl)c4)CC3)cc2o1 | 0
COCCCNC(=O)c1ccc(CSc2nc3cccnc3n2Cc2ccc(OC)cc2)cc1 | 0
COCCNC(=O)C1CN(c2cccc(Cl)c2)C(=O)N1 (configuration not stated) | 0
CC1=C[C@@H](CNC(=O)CC(C)(C)CC(=O)O)[C@H](C(C)C)C[C@H]1Cc1nc2ccc(F)cc2[nH]1 | 0
O=C1CCN(S(=O)(=O)c2ccccc2)CCCN(C2CCOCC2)CCN1 | 0
SMILES | Pf Dd2 inh
COCC(=O)N1CCC(O)(c2csc(CN3CCc4ccccc4C3)n2)CC1 | 0
Cc1ccc(-c2nnc3ccc(NCc4cccs4)nn23)nc1 | 0
COc1ccccc1CCC(=O)NC1CCN(c2cc(C(F)(F)F)nc(C)n2)CC1 | 0
COc1cc2[nH]c(=O)n(Cc3ccc(C(=O)N4CCN(c5ccc(Cl)cc5)CC4)cc3)c(=O)c2cc1OC | 0
CC(C)NC(=O)NC[C@H]1C[C@@H]2CCN1C[C@@H]2CN1CCN(c2ccccn2)CC1 | 0
CCN(Cc1ccccc1)C(=O)CCC[C@H]1NC[C@@H]2CC1CN(Cc1ccccc1)C2 | 13µM
O=C(c1cnco1)N1CC(F)(F)C[C@H]1c1nc(-c2ccncc2)no1 | 0
COc1ccc(NC(=O)c2ccc3c(c2)C2(CCN(C)C2)CN3CC2CC2)cc1 (configuration not stated) | 0
COc1ccc(C(CNC(=O)c2oc3ccccc3c2C)N2CCCCC2)cc1 (configuration not stated) | 0
COc1ccc(CC(=O)NC2CCN(c3cc(-c4ccc(F)cc4)[nH]n3)C2)cc1OC (configuration not stated) | 0
CCc1nc(-c2c3n(c(=O)n(CCCOc4ccc(F)cc4)c2=O)CCCC3)no1 | 0
CCN1C(=O)CN(C(=O)C2CC2)CC12CCOCC2 | 0
CC1=C(C(=O)N2CCCCC2)C(c2ccc(Cl)cc2)n2c(nc3ccccc32)N1 (configuration not stated) | 0
O=C1Nc2ccccc2CC12CCN(Cc1cccc3ccccc13)CC2 | 0
COc1ccc(CN2CCc3oc(C)c(C(=O)NC4CCN(C)CC4)c3C2)cc1 | 10µM
COC(=O)c1ccc(Cl)cc1NC(=O)N1CCC(CN2CCCC2)CC1 | 0
COCCO[C@H]1C(=O)N(C2CCN(C(=O)c3cc4ccccc4[nH]3)CC2)[C@H]1c1ccncc1 | 0
Cc1ccc(N2CCC3(CCCN3Cc3ccc4nsnc4c3)CC2)nn1 | 13µM
COc1ccc(Nc2ncc3c(n2)CCN(Cc2sccc2C)C3)c(OC)c1 | 0
Cc1c(CCNC(=O)Cc2ccc(F)cc2)sc2nc(-c3ccc(F)cc3)nn12 | 0
COc1ccccc1CC(=O)N1CCN(c2cc(-c3cccs3)[nH]n2)CC1 | 0
CCCn1c(C)cnc1C1CCN(C(=O)NCC)C1 (configuration not stated) | 0

Source: PubChem
